Measurements taken from PubChem BioAssay (NCATS).
Where “and” joins values, the source holds several entries; their conditions need not be identical. Equal values may be shown once. Inconclusive results are not listed. A call without a number means that no potency is given here. A number with no mark means an inactive call. Calls of active or inactive are those of the source. Unless noted, the call rests on the fitted dose curve.

System: not listed separately
Assay: qHTS assay for small molecule activators of the nuclear factor-kappa B (NF-kB) signaling pathway (AID 651749; active means well fitted activation curve with a large enough effect in the signal ratio; the % refers to the signal ratio)
Details: NF-kB-bla ME-180 cells, beta-lactamase FRET ratio, 16 h; active compounds read high
Outline: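 Readout: beta-lactamase reporter driven by an NF-kB response element, detected fluorescently as loss of FRET. Cells were the ME-180 line, treated 16 hr at 37C with pin-transferred compound.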
Work on `CC(C)(COCC1CO1)COCC1CO1` (stereo not drawn) yielded an activation of 0.814%.
With `Cc1ccc2c(c1N)C(=O)c1ccccc1C2=O` the activation was 0.359% and 2.04%.
In the case of `CC(C)(C)OOC(=O)c1ccccc1`, the activation is reported as 0.502% and 3.48%.
`COC(C)(C)C` showed an activation of 1.85%.
With `O=[N+]([O-])/C=C/c1ccccc1` the activation was -0.835%.

System: not listed separately
Assay: qHTS assay for small molecule disruptors of the mitochondrial membrane potential - 1 hr assay (AID 651754); further: nearly all actives have a fitted effect of over 35% in size; further: potency means the concentration at half of the fitted maximal effect
Details: series mostly up to 92.2 µM
Outline: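 HepG2 cells, attached overnight, were exposed to compound for 1 hr at 37C, then stained 30 min with a potentiometric dye. Ratio of red aggregate (590nm) to green monomer (535nm) fluorescence reports membrane potential; collapse shifts signal toward green.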
For `O=C(O)C(Br)Br`, the Potency was “inactive”.
In the case of `Cc1ccc(OP(=O)(Oc2ccc(C)cc2)Oc2ccc(C)cc2)cc1`, the Potency is reported as 9.44 µM (active).
For `Oc1c(Cl)c(Cl)cc(Cl)c1Cl`, the Potency was 42.2 µM (active).
In the case of `Nc1ccc(Cc2ccc(N)c(Cl)c2)cc1Cl`, the Potency is reported as “inactive”.
In the case of `CN(C)c1ccc(N(C)C)cc1`, the Potency is reported as “inactive”.
In the case of `O=[N+]([O-])c1c(Cl)c(Cl)c(Cl)c(Cl)c1Cl`, the Potency is reported as “inactive”.
For `CN1CSC(=S)N(C)C1`, the Potency was “inactive”.
For `ClCC(Cl)Cl`, the Potency was “inactive”.
In the case of `C=CC(=O)OCCO`, the Potency is reported as “inactive”.
With `CC(C)Br` the Potency was “inactive”.
In the case of `O=[N+]([O-])c1ccc(O)c([N+](=O)[O-])c1`, the Potency is reported as 21.1 µM (active).
In the case of `CCCC[N+](=O)[O-]`, the Potency is reported as “inactive”.
For `Cc1cc(-c2cc(C)c(N)c(C)c2)cc(C)c1N`, the Potency was “inactive”.
With `Nc1cc(Cl)ccc1O` the Potency was 29.8 µM (active).
For `CCN(N=O)C(N)=O`, the Potency was “inactive”.
With `N#CC(Cl)(Cl)Cl` the Potency was “inactive”.
With `O=C(O)C(Br)CBr` (stereo not drawn) the Potency was “inactive”.
For `Nc1c(Br)cc([N+](=O)[O-])cc1[N+](=O)[O-]`, the Potency was 21.1 µM (active).
With `O=[N+]([O-])c1ccccc1CCl` the Potency was “inactive”.
With `Cc1cc(C)cc(OP(=O)(Oc2cc(C)cc(C)c2)Oc2cc(C)cc(C)c2)c1` the Potency was 11.9 µM (active).
In the case of `N#CC(Br)Br`, the Potency is reported as “inactive”.
In the case of `O=C(O)C(Cl)Br` (stereo not drawn), the Potency is reported as “inactive”.
In the case of `O=C(O)c1cccc(Cl)c1`, the Potency is reported as “inactive”.
With `OCCCCO` the Potency was “inactive”.
In the case of `O=[N+]([O-])c1cc(Cl)c(Cl)c(Cl)c1`, the Potency is reported as “inactive”.
In the case of `CC(C)(COCC1CO1)COCC1CO1` (stereo not drawn), the Potency is reported as “inactive”.
In the case of `Cc1ccc2c(c1N)C(=O)c1ccccc1C2=O`, the Potency is reported as 2.66 µM (active).
In the case of `COc1ccccc1N`, the Potency is reported as “inactive”.
In the case of `CC(C)(C)OOC(=O)c1ccccc1`, the Potency is reported as “inactive”.
In the case of `COC(C)(C)C`, the Potency is reported as “inactive”.
In the case of `C(CCOCC1CO1)COCC1CO1` (stereo not drawn), the Potency is reported as “inactive”.
For `CN(C)c1ccc(N)cc1`, the Potency was 29.8 µM (active).
With `O=[N+]([O-])/C=C/c1ccccc1` the Potency was “inactive”.

System: not listed separately
Assay: qHTS assay for small molecule disruptors of the mitochondrial membrane potential - 5 hr assay (AID 651755); further: nearly all actives have a fitted effect of over 40% in size; further: potency means the concentration at half of the fitted maximal effect
Details: JC-1-type ratio dye; series mostly up to 92.2 µM
Outline: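 HepG2, 2,000 cells/well, overnight attach; cpd or DMSO 5 hr, 37C/5% CO2; Mito-MPS 30 min 37C; fluor 490/535 + 540/590 nm.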
In the case of `O=C(O)C(Br)Br`, the Potency is reported as “inactive”.
In the case of `Cc1ccc(OP(=O)(Oc2ccc(C)cc2)Oc2ccc(C)cc2)cc1`, the Potency is reported as 13.3 µM (active).
In the case of `Nc1ccc(Cc2ccc(N)c(Cl)c2)cc1Cl`, the Potency is reported as “inactive”.
For `CN(C)c1ccc(N(C)C)cc1`, the Potency was “inactive”.
With `Brc1ccc(Oc2ccc(Br)cc2Br)c(Br)c1` the Potency was “inactive”.
With `O=[N+]([O-])c1c(Cl)c(Cl)c(Cl)c(Cl)c1Cl` the Potency was “inactive”.
In the case of `CN1CSC(=S)N(C)C1`, the Potency is reported as “inactive”.
In the case of `ClCC(Cl)Cl`, the Potency is reported as “inactive”.
For `C=CC(=O)OCCO`, the Potency was “inactive”.
In the case of `CC(C)Br`, the Potency is reported as “inactive”.
In the case of `O=[N+]([O-])c1ccc(O)c([N+](=O)[O-])c1`, the Potency is reported as 37.6 µM (active).
In the case of `CCCC[N+](=O)[O-]`, the Potency is reported as “inactive”.
With `Cc1cc(-c2cc(C)c(N)c(C)c2)cc(C)c1N` the Potency was “inactive”.
With `Nc1cc(Cl)ccc1O` the Potency was 33.5 µM (active).
For `CCN(N=O)C(N)=O`, the Potency was “inactive”.
With `N#CC(Cl)(Cl)Cl` the Potency was “inactive”.
For `O=C(O)C(Br)CBr` (stereo not drawn), the Potency was “inactive”.
In the case of `Nc1c(Br)cc([N+](=O)[O-])cc1[N+](=O)[O-]`, the Potency is reported as 26.6 µM (active).
In the case of `O=[N+]([O-])c1ccccc1CCl`, the Potency is reported as “inactive”.
For `N#CC(Br)Br`, the Potency was “inactive”.
With `O=C(O)C(Cl)Br` (stereo not drawn) the Potency was “inactive”.
For `Nc1ccc([N+](=O)[O-])cc1N`, the Potency was “inactive”.
For `O=C(O)c1cccc(Cl)c1`, the Potency was “inactive”.
In the case of `OCCCCO`, the Potency is reported as “inactive”.
In the case of `O=[N+]([O-])c1cc(Cl)c(Cl)c(Cl)c1`, the Potency is reported as “inactive”.
In the case of `CC(C)(COCC1CO1)COCC1CO1` (stereo not drawn), the Potency is reported as “inactive”.
For `Cc1ccc2c(c1N)C(=O)c1ccccc1C2=O`, the Potency was 2.66 µM (active).
For `COc1ccccc1N`, the Potency was “inactive”.
In the case of `CC(C)(C)OOC(=O)c1ccccc1`, the Potency is reported as “inactive”.
For `COC(C)(C)C`, the Potency was “inactive”.
With `C(CCOCC1CO1)COCC1CO1` (stereo not drawn) the Potency was “inactive”.
With `CN(C)c1ccc(N)cc1` the Potency was 29.8 µM (active).
In the case of `O=[N+]([O-])/C=C/c1ccccc1`, the Potency is reported as “inactive”.

Target: Tumor necrosis factor (Homo sapiens) (UniProt P01375)
Sequence (P01375 whole entry, looked up): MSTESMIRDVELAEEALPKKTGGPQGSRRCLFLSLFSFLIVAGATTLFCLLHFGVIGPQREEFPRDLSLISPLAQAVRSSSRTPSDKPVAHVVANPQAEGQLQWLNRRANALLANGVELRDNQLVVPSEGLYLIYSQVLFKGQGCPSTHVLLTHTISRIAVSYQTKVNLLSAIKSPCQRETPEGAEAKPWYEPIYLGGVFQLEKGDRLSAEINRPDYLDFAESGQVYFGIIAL
Assay: qHTS assay to identify small molecules that stimulate Tumor Necrosis Factor-alpha (TNF-alpha) secretion (AID 651757; active means well fitted curve in the direction sought with a large enough effect in the signal ratio; the % refers to the signal ratio)
Details: Human cells, HTRF 665/615 ratio; series mostly up to 92.2 µM
Outline: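 THP-1 cells (3000/well) exposed to compounds 17 hrs at 37 C. Secreted TNF-alpha detected by HTRF with cryptate- and XL665-labeled anti-TNF-alpha antibodies after 3 hr at room temperature.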
With `O=C(O)C(Br)Br` the outcome was “inactive”.
For `Cc1ccc(OP(=O)(Oc2ccc(C)cc2)Oc2ccc(C)cc2)cc1`, the outcome was “inactive”.
With `Oc1c(Cl)c(Cl)cc(Cl)c1Cl` the outcome was “inactive”.
In the case of `Nc1ccc(Cc2ccc(N)c(Cl)c2)cc1Cl`, the outcome is reported as “inactive”.
For `Brc1ccc(Oc2ccc(Br)cc2Br)c(Br)c1`, the outcome was “inactive”.
In the case of `O=[N+]([O-])c1c(Cl)c(Cl)c(Cl)c(Cl)c1Cl`, the outcome is reported as “inactive”.
In the case of `CN1CSC(=S)N(C)C1`, the outcome is reported as “inactive”.
For `ClCC(Cl)Cl`, the outcome was “inactive”.
For `C=CC(=O)OCCO`, the outcome was “inactive”.
In the case of `CC(C)Br`, the outcome is reported as “inactive”.
In the case of `O=[N+]([O-])c1ccc(O)c([N+](=O)[O-])c1`, the outcome is reported as “inactive”.
With `CC(C)[N+](=O)[O-]` the outcome was “inactive”.
For `CCCC[N+](=O)[O-]`, the outcome was “inactive”.
With `CCN(N=O)C(N)=O` the outcome was “inactive”.
With `N#CC(Cl)(Cl)Cl` the outcome was “inactive”.
With `CCCCC(CC)COC(=O)c1ccc(C(=O)OCC(CC)CCCC)c(C(=O)OCC(CC)CCCC)c1` (stereo not drawn) the outcome was “inactive”.
With `O=C(O)C(Br)CBr` (stereo not drawn) the outcome was “inactive”.
With `O=[N+]([O-])c1ccccc1CCl` the outcome was “inactive”.
In the case of `Cc1cc(C)cc(OP(=O)(Oc2cc(C)cc(C)c2)Oc2cc(C)cc(C)c2)c1`, the outcome is reported as “inactive”.
With `N#CC(Br)Br` the outcome was “inactive”.
For `O=C(O)C(Cl)Br` (stereo not drawn), the outcome was “inactive”.
In the case of `COP(=S)(OC)SCn1nnc2ccccc2c1=O`, the outcome is reported as “inactive”.
For `O=C(O)c1cccc(Cl)c1`, the outcome was “inactive”.
In the case of `OCCCCO`, the outcome is reported as “inactive”.
For `O=[N+]([O-])c1cc(Cl)c(Cl)c(Cl)c1`, the outcome was “inactive”.
For `CC(C)(COCC1CO1)COCC1CO1` (stereo not drawn), the outcome was “inactive”.
With `COc1ccccc1N` the outcome was “inactive”.
In the case of `CC(C)(C)OOC(=O)c1ccccc1`, the outcome is reported as “inactive”.
In the case of `c1ccc(N=NNc2ccccc2)cc1`, the outcome is reported as “inactive”.
With `COC(C)(C)C` the outcome was “inactive”.
For `C(CCOCC1CO1)COCC1CO1` (stereo not drawn), the outcome was “inactive”.
With `O=[N+]([O-])/C=C/c1ccccc1` the outcome was “inactive”.
